Screening results as filed in PubChem BioAssay.
Sampled rows, rich in hits. Any-hit rate of the full collection: about 11%.
Luciferase inh: inhibitors of firefly (Photinus pyralis) luciferase | purified P. pyralis luciferase, luminescence, biochemical | Potency, µM (highest dose often 115 µM), usual class: inhibitors | actives 2.5% (n = 76,000) | AID 1347043; further: nearly all actives have a fitted effect of over 65% in size
Target sequence (P08659 whole entry, looked up): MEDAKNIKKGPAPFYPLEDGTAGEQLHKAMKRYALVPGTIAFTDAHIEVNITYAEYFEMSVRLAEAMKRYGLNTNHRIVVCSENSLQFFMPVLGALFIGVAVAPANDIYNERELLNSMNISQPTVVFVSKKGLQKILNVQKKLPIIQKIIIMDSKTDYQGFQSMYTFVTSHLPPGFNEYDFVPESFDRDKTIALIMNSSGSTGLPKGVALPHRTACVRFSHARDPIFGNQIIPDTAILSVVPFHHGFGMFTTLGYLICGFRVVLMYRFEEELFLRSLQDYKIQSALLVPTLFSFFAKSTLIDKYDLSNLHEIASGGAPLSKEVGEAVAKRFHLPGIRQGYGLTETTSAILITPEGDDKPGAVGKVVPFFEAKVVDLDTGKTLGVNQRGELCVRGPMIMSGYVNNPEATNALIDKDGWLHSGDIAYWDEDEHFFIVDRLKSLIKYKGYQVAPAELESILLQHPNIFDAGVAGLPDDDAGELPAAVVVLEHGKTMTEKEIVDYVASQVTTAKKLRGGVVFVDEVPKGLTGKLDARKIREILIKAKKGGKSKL
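Inhibitors were tested against purified firefly luciferase in a biochemical, low-substrate format (both substrates at 10uM) and luminescence measured with a CCD imager.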
HEK293 tox: HEK 293 cell cytotoxicity; HEK 293 viability, ATP luminescence (CellTiter-Glo), 48-72 h; Potency, µM (doses to about 115 µM), without a hit: at the top dose activity change, negative = cytotoxicity, actives largely listed as inhibitors; actives 6.6% (n = 94,000); AID 1345083; further: nearly all actives have a fitted effect of over 60% in size
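Cytotoxicity was scored by loss of ATP-coupled luminescence (CellTiter-Glo) in HEK 293 cells. Compound treatment ran 48 or 72 hr at 37 degree Celsius, 5% CO2, 95% humidity.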
NIH3T3 tox: kills NIH 3T3 cells; Potency, µM (highest dose often 96.7 µM), for inactives: at the top dose activity change, negative = cytotoxicity, most hits filed as inhibitors; NIH 3T3 viability, CellTiter-Glo ATP luminescence, 48-72 h; actives 4.3% (n = 94,000); further: nearly all actives have a fitted effect of over 55% in size
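Mouse fibroblast NIH 3T3 cells, 400 per well, received compound via pintool and were incubated for 48 or 72 hr prior to CellTiter-Glo ATP luminescence measurement.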
NPR1 antag: blocks ANP-stimulated signaling of human Npr1 receptor; Potency, µM (titrated, usually from 46.3 µM), for the others: at the highest dose activity change, negative = inhibition, usual class: inhibitors; HEK293 hNpr1 GloSensor cGMP, ANP-stimulated luminescence; actives 1.6% (n = 76,000); P16066; AID 1347048; calls by dose curve; further: nearly all actives have a fitted effect of over 60% in size
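HEK293 cells stably expressing human Npr1 and cGMP GloSensor pGS-40F, loaded 2 h with 2% GloSensor reagent, given compound 30 min at room temperature. Luminescence read before and 20 min after 0.1 nM hNppA.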
The depositor's hits bear a star; [ ] = remark or other dose. Unless noted, the call rests on the fitted dose curve; in most records, active means well fitted curve in the direction sought with a large enough effect; inconclusive means small, poorly fitted or top-dose-only effect, or another doubt; inactive means no such curve, though single readings can be large; an effect the other way counts as inactive or inconclusive. On the % scale 0 is the no-effect control and ±100 the full control effect; potency means the concentration at half of the fitted maximal effect.

What do the screens show for `O=C(NCc1ccccn1)c1csc(N2CCN(c3ccccc3)CC2)n1`?
Luciferase inh: inactive; HEK293 tox: 40µM*; NIH3T3 tox: inconclusive; NPR1 antag: -20%

How did O=C(c1cc(-c2cccc(C(F)(F)F)c2)c2nncn2n1)N1CCN(Cc2ccccc2)CC1 do in these assays?
HEK293 tox: inconclusive; NIH3T3 tox: -11%

Results for COc1cccc(CN2C(=O)CCCCC2C(=O)NC2CCCCCC2)c1 (stereo not given) ?
Luciferase inh: inactive; HEK293 tox: -16%; NIH3T3 tox: -11%; NPR1 antag: -5%

Results for O=C(NC1CCN(c2cc(-c3ccc(Cl)cc3)[nH]n2)CC1)c1ccncc1 ?
Luciferase inh: inactive; HEK293 tox: 28µM*; NIH3T3 tox: inconclusive; NPR1 antag: inconclusive

How did Cc1ccc(-c2noc([C@@H]3C[C@@H](O)CN3Cc3cccnc3)n2)cc1F do in these assays?
Luciferase inh: inconclusive; HEK293 tox: 63µM*; NIH3T3 tox: inconclusive; NPR1 antag: inconclusive

What do the screens show for `CN1CCN(C(=O)c2cc(-c3cccc(C(F)(F)F)c3)nc3c2cnn3C)CC1`?
HEK293 tox: inconclusive; NIH3T3 tox: 32µM*

What do the screens show for `COc1cccc(-c2c(C(=O)NCc3cccnc3)nc3sccn23)c1`?
HEK293 tox: -6%; NIH3T3 tox: -9%

Results for O=C(COc1ccccc1)N1CCCCCC1c1nc(-c2ccncc2)no1 (stereo not given) ?
HEK293 tox: inconclusive; NIH3T3 tox: -39%

Results for CCc1nnc(CN(C)C(=O)c2cnc(-c3ccc(C)cc3)[nH]c2=O)o1 ?
Luciferase inh: inactive; HEK293 tox: 3%; NIH3T3 tox: inactive; NPR1 antag: 11%

What do the screens show for `COc1cccc(CN2CCC3(CC2)NCCc2c3[nH]c3ccccc23)c1`?
Luciferase inh: inactive; HEK293 tox: 32µM*; NIH3T3 tox: 35µM*; NPR1 antag: -15%

How did Cc1ccc(CNC(=O)c2ccc(NC(=O)c3cc4c(=O)[nH]c(C)cn4n3)cc2)cc1 do in these assays?
Luciferase inh: 11µM*; HEK293 tox: inconclusive; NIH3T3 tox: -4%; NPR1 antag: 6%

What do the screens show for `COc1ccc2ccc(OCc3nc(C(=O)NC(C)c4n[nH]c(C)n4)co3)cc2c1` (stereo not given)?
Luciferase inh: inconclusive; HEK293 tox: 45µM*; NIH3T3 tox: -28%; NPR1 antag: 11µM*

Results for O=C(c1cccc(O)c1)N1CCc2c(n(CCOc3ccccc3)n(-c3ccccc3)c2=O)C1 ?
Luciferase inh: inactive; HEK293 tox: -15%; NIH3T3 tox: 22µM*; NPR1 antag: -8%

Results for CS(=O)(=O)N1CCC2(CC1)NCCc1c2[nH]c2ccccc12 ?
Luciferase inh: inactive; HEK293 tox: inconclusive; NIH3T3 tox: -24%; NPR1 antag: 2%

How did COc1ccc(C2(C(=O)NC3CCc4nnc(C)n4CC3)CC2)cc1 (stereo not given) do in these assays?
Luciferase inh: inactive; HEK293 tox: inactive; NIH3T3 tox: -1%; NPR1 antag: 3%

How did CN(C)Cc1cc(CC2(NCc3ccc4c(c3)OCO4)COC2)no1 do in these assays?
Luciferase inh: inactive; HEK293 tox: -7%[172 µM]; NIH3T3 tox: -16%[138 µM]; NPR1 antag: 5%[70.6 µM]

What do the screens show for `CC(=O)Nc1ccc(S(=O)(=O)N[C@H]2CO[C@H]3[C@@H]2OC[C@@H]3Nc2nccc(C(C)(C)C)n2)cc1`?
Luciferase inh: inconclusive; HEK293 tox: inconclusive; NIH3T3 tox: inconclusive; NPR1 antag: 16µM*

How did CC(C)CNc1ccc2c(n1)C(C)(C(=O)NC1COC1)CN(Cc1ccccc1)C2 (stereo not given) do in these assays?
Luciferase inh: inactive; HEK293 tox: inconclusive; NIH3T3 tox: inconclusive; NPR1 antag: -11%[70.6 µM]

What do the screens show for `O=C1NC2(CCCN(C(=O)c3ccccc3F)C2)COc2ccccc21` (stereo not given)?
Luciferase inh: inactive; HEK293 tox: 35µM*; NIH3T3 tox: inconclusive; NPR1 antag: 13µM*

What do the screens show for `COc1ccc(-c2cc(N3CCC(NC(=O)c4ccc(F)c(Cl)c4)C3)n[nH]2)cc1` (stereo not given)?
Luciferase inh: inactive; HEK293 tox: inconclusive; NIH3T3 tox: 40µM*; NPR1 antag: 2%

What do the screens show for `Cc1noc(-c2cn(C3CCN(C(=O)c4cccc(F)c4)CC3)nn2)n1`?
Luciferase inh: inactive; HEK293 tox: -14%; NIH3T3 tox: -31%; NPR1 antag: -8%

How did O=C(c1ccc(F)c(Cl)c1)N1CCC2(CC1)CN(c1ccccc1)C2=O do in these assays?
Luciferase inh: inactive; HEK293 tox: 89µM*; NIH3T3 tox: 40µM*; NPR1 antag: -1%

How did CCc1nc2c(c(-c3ccc(Cl)cc3)n1)CCN(C(=O)c1ccc(C)cc1)CC2 do in these assays?
Luciferase inh: inactive; HEK293 tox: inconclusive; NIH3T3 tox: inconclusive; NPR1 antag: 0%

What do the screens show for `CCOCCNC(=O)CNC(=O)c1cccc(-c2cc(F)ccc2OC)c1`?
HEK293 tox: -20%; NIH3T3 tox: -12%

What do the screens show for `CN(C)c1ccc2ncc(Nc3cc(F)cc(N4CCOCC4)c3)n2n1`?
Luciferase inh: inconclusive; HEK293 tox: inconclusive; NIH3T3 tox: inconclusive; NPR1 antag: 2%[70.6 µM]

Results for OC[C@@H]1CN(C2CCCCC2)C[C@H]1c1nc(-c2ccncc2)no1 ?
Luciferase inh: inconclusive; HEK293 tox: -27%; NIH3T3 tox: -18%; NPR1 antag: 5%

What do the screens show for `Cc1nn2c(c1-c1ccccc1C(C)C)N(C(=O)CCc1cccnc1)CCC2`?
Luciferase inh: inactive; HEK293 tox: -24%[172 µM]; NIH3T3 tox: inconclusive; NPR1 antag: -25%[70.6 µM]

How did CCCCc1cc(C[C@@H]2C[C@H](NC(=O)C3CC3)C2(C)C)no1 do in these assays?
Luciferase inh: inconclusive; HEK293 tox: inconclusive; NIH3T3 tox: -27%[138 µM]; NPR1 antag: -7%[70.6 µM]

How did COc1ccccc1-c1cc(N2CCOCC2=O)c2cncn2c1 do in these assays?
Luciferase inh: inactive; HEK293 tox: -43%[172 µM]; NIH3T3 tox: 100µM*; NPR1 antag: -9%[70.6 µM]

How did Cn1cc(CN2CCN(c3ccc(C#N)cn3)CC2)c(-c2ccccc2)n1 do in these assays?
Luciferase inh: inactive; HEK293 tox: 79µM*; NIH3T3 tox: inconclusive; NPR1 antag: 2%

What do the screens show for `O=C(NCc1cccnc1)C1CCN(C(=O)c2ncn3c2COC(c2ccc(F)cc2)C3)CC1` (stereo not given)?
Luciferase inh: inconclusive; HEK293 tox: -4%; NIH3T3 tox: inactive; NPR1 antag: -2%

Results for COc1ccc(-c2ccnc(N[C@H]3CO[C@H]4[C@@H]3OC[C@H]4OC(=O)Nc3cccc(C(F)(F)F)c3)n2)cc1 ?
Luciferase inh: inactive; HEK293 tox: inconclusive; NIH3T3 tox: inconclusive; NPR1 antag: -19%
